D1 potentiator: human D1 dopamine receptor positive modulation; P21728; HEK293 TREx D1 cells, calcium flux, dopamine EC20 potentiation; potentiation, % at 10 µM; 360,000 compounds, 0.036% hits; in the data active = potentiation above about 30%
D3 ag: D3 dopamine receptor (human) agonism; 410,000 compounds, 0.58% hits; P35462; AID 652048; max activation, %; D3R DiscoveRx beta-arrestin cells, luminescence, 90 min; in the data active = max activation above about 30%
Target sequence (P35462 whole entry, looked up): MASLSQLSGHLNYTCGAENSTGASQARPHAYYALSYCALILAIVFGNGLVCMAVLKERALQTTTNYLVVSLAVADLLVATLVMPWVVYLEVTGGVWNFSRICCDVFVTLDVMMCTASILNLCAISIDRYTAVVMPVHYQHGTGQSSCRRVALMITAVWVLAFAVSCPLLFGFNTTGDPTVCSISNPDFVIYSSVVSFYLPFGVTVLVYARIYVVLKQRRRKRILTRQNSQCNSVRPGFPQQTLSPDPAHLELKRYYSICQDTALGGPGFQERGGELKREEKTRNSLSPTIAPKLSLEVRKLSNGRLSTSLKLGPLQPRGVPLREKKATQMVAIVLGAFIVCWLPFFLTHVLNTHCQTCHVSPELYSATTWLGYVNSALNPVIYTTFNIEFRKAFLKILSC
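Agonist-mode cell screen: cells plated at 1500/well and incubated overnight at 37 °C, then exposed to library compounds for 90 min at 37 °C. Detection reagent was added for 30–60 min at room temperature, and luminescence was read.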
D1 antagonist: human D1 dopamine receptor antagonism; P21728; HEK293 TREx D1 cells, calcium flux, dopamine EC80; stronger effect = lower value; activity change, negative = inhibition, % at 10 µM; 360,000 compounds, 3.2% hits; AID 504652; in the data active = activity change below about -30%
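Calcium flux readout: force-coupled, inducible Hek293 Trex D1 line, cells induced overnight at 30 C with tetracycline, dye-loaded 30–90 min at RT. Antagonism scored against EC80 dopamine challenge given 180 s after compound.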
D1 agonist: activates the human D1 dopamine receptor | P21728 | activation, % at 2 µM | HEK293 T-REx D1 cells, calcium flux, agonist mode | 360,000 compounds, 1% hits; in the data active = activation above about 30%
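Agonism was scored from calcium flux recorded over 180 s (1 read/s) after pintool compound addition, following a 10-cycle baseline. Cells were inducible force-coupled HEK293 TREx D1, plated overnight at 30 C and loaded with no-wash calcium dye.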
D3 antag: blocks the human D3 dopamine receptor. P35462. D3R cells, DiscoveRx beta-arrestin luminescence, antagonist mode; stronger effect = lower value. max response, negative = inhibition, %. 360,000 compounds, 2.5% hits; in the data active = max response below about -50%; inconclusive = no clear call, values can overlap the other calls
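Cells plated overnight at 1500 cells/well, then exposed to library compounds with dopamine controls for 90 minutes at 37 degrees C. DiscoveRx reagent added for 30–60 minutes at room temperature; luminescence read, quantitative HTS format.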
Numbers stand for hits. Hits are enriched below; roughly 6% of the tested compounds scored in any of these assays.

Results for COCCCn1c(=O)c2ccccc2n(CC(=O)Nc2ccc3c(c2)OCCO3)c1=O ?
D1 potentiator: inactive; D3 ag: inactive; D1 antagonist: inactive; D1 agonist: inactive; D3 antag: inactive

What do the screens show for `Cc1ccc(Nc2nc(N)nc(CSc3nccn3C)n2)c(C)c1`?
D1 potentiator: inactive; D3 ag: inactive; D1 antagonist: -33; D1 agonist: inactive; D3 antag: inactive

Results for CC(C)Oc1cccc(C(=O)Nc2ccc(N3CCN(C)CC3)cc2)c1 ?
D1 potentiator: inactive; D3 ag: inactive; D1 antagonist: -57; D1 agonist: inactive; D3 antag: inactive

How did O=C/C(=C\Nc1ccc(S(=O)(=O)CCO)cc1)c1nc2cc(Cl)ccc2o1 do in these assays?
D1 potentiator: inactive; D3 ag: inactive; D1 antagonist: inactive; D1 agonist: inactive; D3 antag: -51

What do the screens show for `CCOc1ccccc1CN1CCN(Cc2cc(=O)c3ccccc3[nH]2)CC1CCO` (centres undefined)?
D1 potentiator: inactive; D3 ag: inactive; D1 antagonist: -36; D1 agonist: inactive; D3 antag: inconclusive

What do the screens show for `CCOc1ccc(S(=O)(=O)NCCC2=CCCCC2)c2ccccc12`?
D1 potentiator: inactive; D3 ag: inactive; D1 antagonist: -36; D1 agonist: inactive; D3 antag: inactive

Results for O=C(CCSCCc1ccccn1)Nc1ccc(Cl)cn1 ?
D1 potentiator: inactive; D3 ag: inactive; D1 antagonist: inactive; D1 agonist: inactive; D3 antag: -61.8

What do the screens show for `Cc1nc2ccccc2c(=O)n1CCc1ccc(O)cc1`?
D1 potentiator: inactive; D3 ag: inactive; D1 antagonist: inactive; D1 agonist: inactive; D3 antag: inactive

What do the screens show for `N#Cc1ccc(OCC(=O)N2CCN(C(=O)c3ccco3)CC2)cc1`?
D1 potentiator: inactive; D3 ag: inactive; D1 antagonist: -35; D1 agonist: inactive; D3 antag: inactive

What do the screens show for `Clc1cccc(-c2ccc3ncnc(NCc4cccs4)c3c2)c1`?
D1 potentiator: inactive; D1 antagonist: inactive; D1 agonist: inactive

What do the screens show for `CCc1ccc(C(=O)COC(=O)c2n[nH]c3ccccc23)cc1`?
D1 potentiator: inactive; D3 ag: inactive; D1 antagonist: inactive; D1 agonist: inactive; D3 antag: inactive

What do the screens show for `CC1(C)CC(=O)C=C(c2ccc(Oc3ccccc3)cc2)C1`?
D1 potentiator: inactive; D3 ag: inactive; D1 agonist: inactive; D3 antag: -65.0

What do the screens show for `CC1=C[C@H](O)CC(C)(C)[C@H]1/C=C/C(C)=C/C=C/C(C)=C/C=C/C=C(C)/C=C/C=C(C)/C=C/C1=C(C)C[C@@H](O)CC1(C)C`?
D3 ag: inactive

Results for COc1ccc(N2CCN(C(=O)C(C)n3nc(C)c4sc5ccccc5c4c3=O)CC2)cc1 (centres undefined) ?
D1 potentiator: inactive; D3 ag: inactive; D1 antagonist: inactive; D1 agonist: inactive

Results for O=C(NCc1ccco1)C1CCN(C(=O)c2ccc([N+](=O)[O-])cc2)CC1 ?
D1 potentiator: inactive; D3 ag: inactive; D1 antagonist: -44.7; D1 agonist: inactive; D3 antag: inactive

Results for CNc1oc(-c2ccc(OCc3ccccc3)cc2)nc1C#N ?
D1 potentiator: inactive; D3 ag: inactive; D1 antagonist: -32; D1 agonist: inactive; D3 antag: inactive

What do the screens show for `O=C(NC1CC(=O)N(c2ccc(Cl)cc2)C1)c1cc2ccccc2o1` (centres undefined)?
D1 potentiator: inactive; D3 ag: inactive; D1 agonist: inactive

What do the screens show for `CCN1C=CC2=C(C#N)C(N)C(C#N)(C#N)C(c3ccccc3C(F)(F)F)C2C1` (centres undefined)?
D1 potentiator: inactive; D3 ag: inactive; D1 antagonist: inactive; D1 agonist: 34; D3 antag: inactive

What do the screens show for `CCN(CCNC(=O)C1CCN(Cc2nc(-c3cccc(Cl)c3)oc2C)CC1)c1ccccc1`?
D1 potentiator: inactive; D3 ag: inactive; D1 antagonist: -43.9; D1 agonist: 47.4; D3 antag: inactive

Results for O=C(Nc1nc2ccccc2s1)c1cccc(S(=O)(=O)N2CCc3ccccc32)c1 ?
D1 potentiator: inactive; D3 ag: inactive; D1 antagonist: inactive; D1 agonist: inactive; D3 antag: inactive

How did O=C(C1CCN(C2CCN(C/C=C/c3ccccc3)CC2)CC1)N1CCOCC1 do in these assays?
D1 potentiator: inactive; D3 ag: inactive; D1 antagonist: inactive; D1 agonist: inactive; D3 antag: inactive

How did CC(=O)N1CCCc2cc(S(=O)(=O)N(C)CC(=O)Nc3ccc(C)cc3C)ccc21 do in these assays?
D1 potentiator: inactive; D3 ag: inactive; D1 antagonist: inactive; D1 agonist: inactive

How did COc1cc2c(cc1OC)C1(CCCC1)CNC2c1cccc([N+](=O)[O-])c1 (centres undefined) do in these assays?
D1 potentiator: inactive; D3 ag: inactive; D1 antagonist: inactive; D1 agonist: inactive; D3 antag: -77.4

How did Cc1cc2oc(C(=O)NCc3ccncc3)c(C)c2cc1C do in these assays?
D1 potentiator: inactive; D3 ag: inactive; D1 antagonist: -36; D1 agonist: inactive; D3 antag: inactive

What do the screens show for `O=C(CNC(=O)c1ccccc1Cl)OCc1cc(=O)n2nc(C3CC3)sc2n1`?
D1 potentiator: inactive; D3 ag: inactive; D1 antagonist: inactive; D1 agonist: inactive

Results for CS(=O)(=O)N1CCN(c2ccc(NC(=O)c3ccc(-c4ccc(Cl)cc4)o3)cc2)CC1 ?
D1 potentiator: inactive; D3 ag: inactive; D1 antagonist: inactive; D1 agonist: inactive; D3 antag: inactive

Results for CCOC(=O)c1cc(-c2ccccc2)n(CCCC(=O)Nc2ccc(C)cc2C)c1C ?
D1 potentiator: inactive; D3 ag: inactive; D1 antagonist: inactive; D1 agonist: inactive

Results for O=C(CCN1C(=O)c2cccc3cccc(c23)C1=O)NCc1ccco1 ?
D1 potentiator: inactive; D3 ag: 34; D1 antagonist: inactive; D1 agonist: inactive; D3 antag: inactive

What do the screens show for `CC(=O)c1ccc(NC(=S)N2CCN(c3cccc(Cl)c3)CC2)cc1`?
D1 potentiator: inactive; D3 ag: inactive; D1 agonist: inactive; D3 antag: inactive

Results for OC(C#CCN1CCCCCC1)(c1ccccc1)c1cccnc1 (centres undefined) ?
D1 potentiator: inactive; D3 ag: inactive; D1 antagonist: inactive; D1 agonist: inactive; D3 antag: -64

Results for COC(=O)c1cc(NC(=O)c2nn(C)c3c2COc2ccccc2-3)cc(C(=O)OC)c1 ?
D1 potentiator: inactive; D3 ag: inactive; D1 antagonist: -54.8; D1 agonist: inactive

Results for O=C(CN1CCOCC1)Nc1ccc(S(=O)(=O)N2CCCCCC2)cc1 ?
D1 potentiator: inactive; D3 ag: 31; D1 antagonist: inactive; D1 agonist: inactive; D3 antag: inactive

What do the screens show for `C/C(=N/NC(=O)c1cc2ccccc2cc1O)C1C(=O)c2ccccc2C1=O`?
D1 potentiator: inactive; D3 ag: inactive; D1 antagonist: inactive; D1 agonist: inactive; D3 antag: -56.4

How did CC1CCN(CC(O)COc2ccc(OCC(O)CN3CCC(C)CC3)cc2)CC1 (centres undefined) do in these assays?
D1 potentiator: inactive; D3 ag: inactive; D1 antagonist: inactive; D1 agonist: inactive; D3 antag: inactive

Bioassay records as filed in PubChem BioAssay.
